The values that follow come from PubChem BioAssay AID1508622 (National Center for Advancing Translational Sciences (NCATS), 2021).

Active and inactive are the calls of the source. A call without a number means that no potency is given here. Calls come from the whole dose curve; as a rule, active = well fitted activation curve with a large enough effect; inconclusive = small, poorly fitted or top-dose-only effect; inactive = no such curve, though single readings can be large or run the other way.

The assay can be described thus: Confirmatory qHTS for Identification of Small Molecule Activators of Huntingtin-Antisense Promoter Activity. As to conditions: HEK293 HTT-AS promoter firefly luciferase reporter, 24 h; series mostly up to 57.5 µM. The essentials:
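Activity normalized between vehicle control (0%) and zero RLU (-100%) from firefly luminescence (Dual-Glo). Compounds, up to 57.5 uM final, incubated 24 h at 37C on HEK293 reporter cells plated 24 h earlier.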
Consider `COC(=O)c1ccccc1NC(=O)Cn1nc(C(F)(F)F)c2c1CCCC2`, for which the Potency entry is “inactive”.
Regarding `Cc1ccc(Nc2cc(C(=O)NC3CCCC3)c3ccccc3n2)cc1C`, the Potency result is “inactive”.
For the molecule `CCCCOc1ccc(CNC(=O)c2cc3n(n2)CCCN(Cc2ccc(C)cc2)C3=O)cc1`, the Potency result was “inactive”.
For `CN(C)S(=O)(=O)c1ccc(C(=O)NCCSc2c(-c3ccc(Br)cc3)[nH]c3ccccc23)cc1`, the Potency result is “inactive”.
Turning to `Cc1cc(C)c(NS(=O)(=O)c2ccc(-c3cnc(C4CC4)o3)cc2)c(C)c1`, the Potency entry is “inactive”.
In the case of `CC(C)c1ccc(NC(=O)CSC2=Nc3ccccc3C3=NC(CCC(=O)NCc4ccc(F)cc4)C(=O)N23)cc1` (stereo not drawn), the Potency result was “inactive”.
For `CCc1ccc(NC(=O)C2CCCN(S(=O)(=O)c3cccc4nsnc34)C2)cc1` (stereo not drawn) the value was “inactive”; for `O=C(NCCC1=CCCCC1)c1ccc2c(c1)N(Cc1cccc(Cl)c1)C(=O)c1ccccc1S2(=O)=O`, “inactive”; for `CCOC(=O)c1cnc2ccc(OC)cc2c1Nc1ccc(OCc2ccccc2Cl)cc1`, “inactive”.
For `Cc1cc(NC(=O)c2cc(-c3ccc(F)cc3)on2)nn1Cc1ccc(Cl)cc1` the value was “inactive”; for `CCOc1ccc(NS(=O)(=O)c2ccc(-c3cc(C)no3)s2)cc1`, “inactive”.
The result for `Cc1csc2nc(COC(=O)c3ccccc3NC(=O)c3ccccc3Cl)cc(=O)n12` reads “inactive”; that for `CCn1c(CN2CCCCC2)nc2cc(NC(=O)c3ccc([N+](=O)[O-])cc3)ccc21`, “inactive”.
Regarding `CCN(CC)S(=O)(=O)c1ccc2c(c1)N(CC(=O)N1CCN(c3cccc(C(F)(F)F)c3)CC1)C(=O)CO2`, the Potency entry was “inactive”.
As to `COc1ccc(-c2nc(CNS(=O)(=O)c3ccc(F)cc3)cs2)cc1`, the Potency entry is “inactive”.
Regarding `Cc1ccc(NC(=O)c2ccc(F)c(S(=O)(=O)NCCc3ccccc3)c2)cc1F`, the Potency result is “inactive”.
The result for `Cc1ccc(NC(=O)c2ccc(C)c(S(=O)(=O)N3CCCCCC3)c2)cc1` reads “inactive”; that for `FC(F)(F)c1cccc(Nc2nc3nonc3nc2Nc2ccc(Cl)cc2)c1`, “inactive”; that for `COc1ccc(C(=O)CN2CCN(S(=O)(=O)c3ccc(C(C)C)cc3)CC2)cc1`, “inactive”.
Turning to `COc1ccccc1C1C=C(c2ccc(F)cc2)Nc2nc(-c3ccc(Cl)cc3)nn21` (stereo not drawn), the Potency result was “inactive”.
On to `CC(=O)Nc1cccc(NC(=O)CSc2nccn2Cc2ccccc2)c1`, for which the Potency result was “inactive”.
For `COc1ccc(NC(=O)CN2C(=O)C(C)(C)c3ccccc32)cc1Cl` the value was “inactive”; for `Cc1ccc(-n2ccnc(NCCc3ccc(S(N)(=O)=O)cc3)c2=O)c(C)c1`, “inactive”.
The result for `CCCCCN1C(C(=O)c2ccccc2)=C(OC(=O)CC)c2ccccc2S1(=O)=O` reads “inactive”; that for `Cc1nc(-c2ccc(S(=O)(=O)Nc3ccc(C)c(N(C)C)c3)cc2)co1`, “inactive”.
Take `CCc1ccc(NC(=O)c2ccc(F)c(S(=O)(=O)N3CCc4ccccc4C3)c2)cc1`: the Potency entry is “inactive”.
The result for `CCOc1ccc(NCc2cccn2-c2nnc(N3CCC(C(=O)NCCc4ccc(OC)c(OC)c4)CC3)s2)cc1` reads “inactive”; that for `COc1ccc(CCNC(=O)c2ccc3c(c2)CCN3S(=O)(=O)c2ccc(C)cc2)cc1`, “inactive”.
The result for `O=C(C=Cc1ccc(O)cc1)c1ccc(O)cc1O` reads “inactive”.
For `COc1ccc(NC(=O)c2ccc(-c3nc(CSc4ccccc4)c(C)o3)cc2)c(OC)c1` the value was “inactive”; for `Cc1ccc(CNC(=O)Nc2cc(C(=O)NCc3ccc(C(C)C)cc3)ccc2N2CCCC2)cc1`, “inactive”.
Consider `Cc1nc(-c2ccc(Cl)cc2)sc1CCNC(=O)Cc1ccc(F)cc1`, for which the Potency result was “inactive”.
The result for `CCc1ccc(NC(=O)c2ccc(F)c(S(=O)(=O)N(C)C3CCCCC3)c2)cc1` reads “inactive”; that for `COc1ccc(N2CCN(Cc3nc4c(c(=O)n(C)c(=O)n4C)n3C(C)C)CC2)cc1`, “inactive”; that for `COc1cccc(NC(CNS(=O)(=O)c2ccc(Cl)cc2)c2ccccc2)c1` (stereo not drawn), “inactive”.
For `CCOC(=O)c1ccc(N2C(=O)c3[nH]nc(-c4ccccc4)c3C2c2cccs2)cc1` (stereo not drawn), the Potency result is “inactive”.
`CCOC(=O)c1cnc2ccc(OCC)cc2c1Nc1ccc(OCc2ccccc2Cl)cc1`: the Potency result is “inactive”.
The result for `COc1cc2nc(N3CCCN(C)CC3)nc(NC3CCN(Cc4ccccc4)CC3)c2cc1OC` reads “inactive”.
